Laboratory results reported in PubChem BioAssay (NCI).
This is part of a sample that, as a whole, favours compounds with a hit. Of some 83,000 tested, about 20% had one in any assay.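 Step 1: grow cells in 96-well plates. Step 2: add test compound at a single concentration. Step 3: incubate 48 h. Step 4: record percent growth.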 Active and inactive are the calls of the source. The calls were made as follows: active = growth percent below 10; inactive = the rest.

Assays:
Experiment in all cases: NCI-60 one-dose screen, 48 h (100 = growth as untreated, 0 = no growth, -100 = all killed)
[1] = system: SK-MEL-2 melanoma; conditions: 10 µM unless noted
[2] = system: EKVX NSCLC; conditions: 10 µM
[3] = system: SN12C renal; conditions: 10 µM unless noted
[4] = system: UO-31 renal; conditions: 10 µM unless noted
[5] = system: TK-10 renal; conditions: 10 µM unless noted
[6] = system: ACHN renal; conditions: 10 µM unless noted
[7] = system: CAKI-1 renal; conditions: 10 µM unless noted
[8] = system: A498 renal; conditions: 10 µM unless noted
[9] = system: CCRF-CEM leukemia; conditions: 10 µM
[10] = system: MOLT-4 leukemia; conditions: 10 µM unless noted
[11] = system: SR leukemia; conditions: 10 µM unless noted
[12] = system: RPMI-8226 leukemia; conditions: 10 µM unless noted
[13] = system: OVCAR-8 ovarian; conditions: 10 µM unless noted
[14] = system: OVCAR-5 ovarian; conditions: 10 µM unless noted
[15] = system: OVCAR-4 ovarian; conditions: 10 µM unless noted
[16] = system: SK-OV-3 ovarian; conditions: 10 µM unless noted
[17] = system: IGROV1 ovarian; conditions: 10 µM unless noted
[18] = system: OVCAR-3 ovarian; conditions: 10 µM unless noted
[19] = system: HS 578T breast; conditions: 10 µM unless noted
[20] = system: NCI/ADR-RES ovarian; conditions: 10 µM unless noted

Measured: growth

CCOc1nc(-c2ccccc2)cc2c(O)c(C(=O)N/N=C/c3ccccc3O)[nH]c(=O)c12
active: [20] 5.38%
inactive: [1] 61.3% | [2] 97.3% | [3] 115% | [4] 73.5% | [5] 140% | [6] 107% | [7] 101% | [8] 102% | [9] 69.4% | [10] 17.1% | [11] 28.2% | [12] 99.3% | [13] 65.4% | [14] 89.7% | [15] 93% | [16] 102% | [17] 50.1% | [18] 76.7% | [19] 66.1%

N=C(N)c1ccc(-c2ccc(-c3cc(Cl)cc(Cl)c3)s2)cc1
active: [1] -46.1% | [2] -72% | [3] -77% | [4] -77.5% | [5] -74.8% | [6] -94.4% | [7] -90.2% | [8] -94.6% | [9] -67.1% | [10] -50.3% | [11] -16.6% | [12] -48.9% | [13] -12.5% | [14] -78.3% | [15] -66.1% | [16] -78.6% | [17] -73.8% | [18] -83.4% | [19] -46.8% | [20] -47.4%

OCC(O)C(O)CC1SCCS1 (configuration not stated)
inactive: [1] 107% | [2] 97.2% | [3] 97.9% | [4] 78% | [5] 96.5% | [6] 103% | [7] 98% | [8] 101% | [9] 90.6% | [10] 84.8% | [11] 103% | [12] 122% | [13] 96.3% | [14] 106% | [15] 112% | [16] 103% | [17] 107% | [18] 101% | [19] 106% | [20] 102%

CC(=O)OC1CC2C3CCC4C[C@@H](NC(=O)C=C(C)C)CC[C@]4(C)C3CC[C@]2(C)[C@H]1C(C)N(C)C (some centres not stated)
inactive: [2] 29.3% | [3] 14.3% | [5] 48.4% | [6] 21.4% | [8] 33.2% | [12] 13.9% | [13] 45.1% | [14] 58.9% | [16] 25.8% | [17] 33.6% | [20] 41.7%
active: [1] 5.9% | [4] 8.5% | [7] -19.6% | [9] 0.674% | [10] -31.9% | [11] -21% | [15] -8.18% | [18] -4.96% | [19] 0.863%

C/C(=N\Nc1ccc(Cl)cn1)c1ccccn1
inactive: [1] 28.3% | [3] 15.3% | [5] 33.6% | [13] 16.6% | [14] 23.1% | [15] 28.7% | [17] 10.2% | [18] 20.5% | [19] 34.6%
active: [2] 8.35% | [4] -2.91% | [6] 2.81% | [7] 5.04% | [8] -25.2% | [9] 2.72% | [10] 2.11% | [11] 4.86% | [12] 8.56% | [16] 3.63% | [20] -10.2%

O=C1Nc2ccccc2/C1=C/c1cn(CC(O)Cn2cc(/C=C3\C(=O)Nc4ccccc43)c3ccccc32)c2ccccc12 (configuration not stated)
inactive: [20] 31.8%
active: [1] -57.6% | [2] -62.3% | [3] -53.6% | [4] -9.18% | [5] -15.1% | [6] -68.4% | [7] 9.83% | [8] -73.2% | [9] -30.6% | [10] -29.4% | [11] -2.94% | [12] -41.7% | [13] 1.35% | [14] -34.2% | [15] -51.7% | [16] -38.2% | [17] -67.4% | [18] -85.1% | [19] -22.3%

CC1(C)C(O)NC(Cl)=C(C#N)C1(C#N)C#N (configuration not stated)
inactive: [1] 97.6% | [2] 102% | [3] 127% | [4] 81.3% | [5] 143% | [6] 127% | [7] 177% | [8] 103% | [9] 78.8% | [10] 103% | [11] 119% | [12] 110% | [13] 103% | [14] 83% | [15] 107% | [16] 108% | [18] 229% | [19] 114% | [20] 103%
active: [17] -10.9%

Oc1ccccc1/C=N/N=C\c1ccccc1Cl
inactive: [1] 102% | [2] 75.9% | [3] 92.6% | [4] 40.5% | [5] 132% | [6] 95.8% | [7] 86.8% | [8] 141% | [10] 61.3% | [11] 82.4% | [12] 102% | [13] 95.2% | [14] 115% | [15] 93.4% | [16] 96% | [18] 84.1% | [19] 105% | [20] 95.2%
active: [9] 1.42%

COc1cc2ncnc(Nc3ccc4c(cnn4C(=O)Nc4ccccc4)c3)c2cc1OC
active: [11] 1.84%
inactive: [1] 103% | [2] 85.2% | [3] 82.1% | [4] 65.3% | [5] 72.3% | [6] 94.2% | [7] 76.9% | [8] 65.1% | [9] 31.6% | [10] 80.8% | [12] 70.5% | [13] 103% | [14] 105% | [15] 88.5% | [16] 110% | [18] 95.7% | [19] 102% | [20] 100%

CC(=O)Nc1ccc(CC#N)cc1Br
inactive: [1] 106% | [2] 112% | [3] 107% | [4] 95% | [5] 96.4% | [6] 109% | [7] 96.5% | [8] 79.9% | [9] 107% | [10] 118% | [11] 112% | [12] 109% | [13] 110% | [14] 109% | [15] 98.2% | [16] 104% | [17] 110% | [18] 108% | [19] 89.9% | [20] 116%

CCC(C)C1NC(=O)C(CCCCN)NC(=O)C(CCCCN)NC(=O)C(CC(C)C)NC(=O)C(CCCCN)NC(=O)C(C(C)CC)NC(=O)C(C(C)C)NC(=O)C(C(C)CC)NC(=O)C(CCCCN)NC(=O)C(CCCCN)NC(=O)C(C)NC(=O)C(CCCCN)NC(=O)C(CC(C)C)NC1=O (configuration not stated)
active: [6] 3.79% | [7] 6.74% | [11] 2.93% | [12] -17.4%
inactive: [1] 28.6% | [2] 13.5% | [3] 12.3% | [4] 14.6% | [5] 19.5% | [8] 21.8% | [9] 22% | [10] 22.2% | [13] 12.4% | [14] 67.3% | [15] 23.2% | [16] 26.1% | [17] 24.4% | [18] 10.6% | [19] 53% | [20] 58.7%

c1ccc2[nH]c(-c3ccc(OCCCCCOc4ccc(-c5nc6ccccc6[nH]5)cc4)cc3)nc2c1
inactive: [1] 64% | [2] 87% | [3] 19.8% | [4] 78% | [6] 35.5% | [7] 94.1% | [8] 143% | [14] 16.1% | [16] 207% | [18] 20.4%
active: [5] -50.9% | [9] -87.9% | [10] -19.1% | [11] -22.3% | [12] -79.4% | [13] -45.6% | [15] -60.5% | [19] 4.31% | [20] -0.189%

Cc1nc(NC(=S)Nc2ccc(F)cc2)sc1C(=O)NNC(=S)Nc1ccc(F)cc1
inactive: [2] 63.2% | [3] 71.8% | [4] 38.7% | [5] 43.5% | [6] 65.3% | [7] 101% | [8] 53.6% | [9] 40.1% | [10] 36.5% | [11] 81.6% | [13] 87.4% | [14] 86.3% | [15] 42.8% | [16] 94% | [17] 51.7% | [18] 56.6% | [19] 72.4% | [20] 78.1%
active: [1] 3.22% | [12] -16.8%

COc1cc(-c2c3c(cn2CCN2CCCCC2)-c2oncc2CC3)cc(OC)c1OC
inactive: [1] 106% | [2] 102% | [3] 101% | [4] 80.2% | [5] 100% | [6] 89.7% | [7] 87% | [8] 90.9% | [9] 103% | [10] 100% | [11] 92.5% | [12] 108% | [13] 101% | [14] 85.3% | [15] 100% | [16] 93.7% | [17] 104% | [18] 113% | [19] 99.3% | [20] 97.3%

CC(C)(C)C(=O)CCCCCCCC/C=C/CCCC(O)c1ccco1 (configuration not stated)
active: [9] -44.3%
inactive: [1] 105% | [2] 102% | [3] 110% | [4] 98.3% | [5] 105% | [6] 120% | [7] 110% | [8] 109% | [10] 76.1% | [11] 14.3% | [12] 91.7% | [13] 104% | [14] 93.6% | [15] 104% | [16] 116% | [17] 116% | [18] 126% | [19] 106% | [20] 108%
